Assay [1] can be described thus: NCI Yeast Anticancer Drug Screen. Data for the rad50 strain (AID 155).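 Also: 0% = growth of vehicle-only cultures of the same strain.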 The conditions noted are these: S. cerevisiae rad50 strain growth inhibition, hits give high values; at 50.0 µM unless noted. A digest of the protocol:
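DNA repair mutant yeast, compound exposure, growth read-out; inhibition is taken relative to vehicle.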

The nature of assay [2]: NCI Yeast Anticancer Drug Screen. Data for the mec2-1 strain (AID 157). Conditions: S. cerevisiae mec2-1 strain, hits give high values; at 50.0 µM unless noted. A digest of the protocol:
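Strain: mec2-1 (DNA repair/cell cycle alteration). Compound exposure, then growth measured; inhibition expressed relative to vehicle.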

A short description of assay [3]: NCI Yeast Anticancer Drug Screen. Data for the sgs1 mgt1 strain (AID 161).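 Also: 0% = growth of cultures given vehicle only.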 The conditions noted are these: S. cerevisiae sgs1 mgt1 strain, hits give high values; at 50.0 µM unless noted. The method, boiled down:
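Genetically altered yeast, compound exposure, growth inhibition relative to vehicle.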

Assay [4] can be described thus: NCI Yeast Anticancer Drug Screen. Data for the cln2 rad14 strain (AID 165).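 Also: 0% = growth equal to vehicle treated cultures.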 Conditions: S. cerevisiae cln2 rad14 strain, hits give high values; at 50.0 µM unless noted. A digest of the protocol:
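Compounds are applied to the cln2 rad14 yeast strain, and growth is then compared with that of vehicle-treated cultures to give inhibition.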

Assay [5] is described as follows: NCI Yeast Anticancer Drug Screen. Data for the bub3 strain (AID 167). The conditions noted are these: S. cerevisiae bub3 mutant strain, hits give high values; at 50.0 µM unless noted. A digest of the protocol:
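In this screen, a yeast mutant lacking normal mitotic checkpoint function is challenged with compound. Relative growth versus vehicle gives the inhibition value.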

A short description of assay [6]: NCI Yeast Anticancer Drug Screen. Data for the mlh1 rad18 strain (AID 175). Conditions: S. cerevisiae mlh1 rad18 strain growth inhibition, hits give high values; at 50.0 µM unless noted. A digest of the protocol: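 Read-out is yeast growth inhibition, calculated against vehicle-only controls. The compound was applied to a strain engineered with DNA damage repair alterations.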

Where “and” joins values, the source holds several entries; their conditions need not be identical. Equal values may be shown once. Compounds without any hit were thinned out: in the full panel of roughly 79,000, 15% have a hit. Values without a mark were called inactive. Calls of active or inactive are those of the source. Rule as the data show it: active = growth inhibition above about 70%; inactive = the rest.

The record followed here is PubChem BioAssay (NCI).

As for `CN1CCC/C1=N\C(=Nc1ccccc1)N1CCCC1`, the growth inhibition in assay [1] was 7.95%; in assay [2], -1.8%; in assay [3] it was -6.05%; in assay [4], 12.5%; in assay [5], -4.35%; in assay [6], -9.15%.

With `Cc1nn(C(=O)Cc2ccccc2)c2c1C(c1ccc(Cl)cc1)SC(N)=N2` (stereo not drawn), the growth inhibition in assay [1] is -30.1%; in assay [2], -31.5%; in assay [3], -29.1%; in assay [4], 6.45%; in assay [5], -23.6%; in assay [6], -25.1%.

`CCCCOc1c(Cl)c(Cl)cc(Cl)c1Cl`: the growth inhibition in assay [1] is -10.1%; in assay [2] it was -15.8%; in assay [3] it was -3.5%; in assay [4], 2.2%; in assay [5], 2.05%; in assay [6], -17.1%.

As to `O=C(NCCCl)c1ccc(Cl)c(Cl)c1`, the growth inhibition in assay [1] was 2.8%; in assay [2], 0.25%; in assay [3], 4.95%; in assay [4] it was -20.9%; in assay [5], 12.8%; in assay [6], 3.7%.

Consider `COc1c(O)cc2c(c1O)C1OC(CO)C(O)C(O)C1OC2=O` (stereo not drawn), for which the growth inhibition in assay [1] is -4.3%; in assay [2], -15.4%; in assay [3], -3.85%; in assay [4] it was 19.1%; in assay [5], -20.8%; in assay [6] it was 0.5%.

As to `COc1ccc(-c2cc(=O)c3c(O)c(O)c(OC)cc3o2)cc1O`, the growth inhibition in assay [1] is -5.15%; in assay [2] it was -28.6%; in assay [3], -55.9%; in assay [4] it was -8.4%; in assay [5] it was -2.6%; in assay [6], -18.3%.

Take `CC(=C/c1ccccc1)/C=C1/NC(=S)NC1=O`: the growth inhibition is -25.6% in assay [1]; -41.9% in assay [2]; -16.4% in assay [3]; -2.7% in assay [4]; -23.4% in assay [5]; -21.4% in assay [6].

In the case of `COc1ccc(/C=N\NC(=O)c2cnccn2)cc1`, the growth inhibition in assay [1] is 9.15%; in assay [2], 10.8%; in assay [3] it was 5.35%; in assay [4], 1.4%; in assay [5], 15.7%; in assay [6], 11.1%.

For the molecule `COC1OC(C)C(OC(=O)c2ccccc2)C(OC(=O)c2ccccc2)C1OC(=O)c1ccccc1` (stereo not drawn), the growth inhibition in assay [1] was 16.2%; in assay [2], -3.45%; in assay [3], 3.75%; in assay [4] it was -23.6%; in assay [5] it was 1.95%; in assay [6] it was 12.7%.

Consider `CCOC(=O)c1ccc(NC(=S)NC(=O)C(C)Oc2ccccc2)cc1` (stereo not drawn), for which the growth inhibition is -10.9% in assay [1]; 40% in assay [2]; 44.8% in assay [3]; -21.2% in assay [4]; 37.8% in assay [5]; 25.2% in assay [6].

Regarding `O=C(O)C1C2OC3C(OC(=O)C31)C2Br` (stereo not drawn), the growth inhibition in assay [1] is -9.6% and 3.1%; in assay [2], 6.75% and -15.9%; in assay [3] it was -8.9% and 2.25%; in assay [4] it was 6.4% and -34.2%; in assay [5] it was -2.35% and 1.3%; in assay [6] it was -4.65% and 25.3%.

In the case of `COCc1ccc2c(c1)C(O)NC(=O)O2` (stereo not drawn), the growth inhibition in assay [1] is 4.75%; in assay [2], -4.05%; in assay [3], 13.3%; in assay [4], -28.2%; in assay [5], -8.55%; in assay [6], 16.1%.

As to `CC(Br)CCCBr` (stereo not drawn), the growth inhibition in assay [1] was -19.1%; in assay [2], -5.65%; in assay [3] it was -21.1%; in assay [4], -22.4%; in assay [5] it was -4.5%; in assay [6] it was -13.8%.

Consider `C/C(=C(/C)c1ccc(O)cc1)c1ccc(O)cc1`, for which the growth inhibition in assay [1] is -9.8%; in assay [2] it was -23.8%; in assay [3], 16.3%; in assay [4], 9.05%; in assay [5], 45.9%; in assay [6], 2.7%.

With `CCOC(OCC)c1ccc(OC)c(OC)c1`, the growth inhibition in assay [1] was 13.5%; in assay [2] it was -5.3%; in assay [3] it was 8.95%; in assay [4], -0.1%; in assay [5] it was 3.45%; in assay [6], 9.6%.

As for `O=[N+]([O-])c1cc(C(Nc2nncs2)Nc2nncs2)ccc1Cl`, the growth inhibition was 12.6% in assay [1]; 8.25% in assay [2]; 43.9% in assay [3]; 11% in assay [4]; 2.5% in assay [5]; 46.6% in assay [6].

Consider `Nc1ncnc2c1ncn2CC(O)CN(CCO)CCO` (stereo not drawn), for which the growth inhibition in assay [1] was 13.1%; in assay [2], 7.95%; in assay [3], -3.7%; in assay [4], 8.2%; in assay [5], -10.8%; in assay [6], 18.6%.

Take `Cc1cc2c(cc1Cl)SC(NNC1=NCCN1)=NS2(=O)=O`: the growth inhibition in assay [1] is -23.1%; in assay [2], -8.65%; in assay [3] it was -20%; in assay [4] it was -2.25%; in assay [5], -17.9%; in assay [6], 9.95%.

Take `O=[N+]([O-])c1ccc(CC(Cl)c2ccccc2)cc1` (stereo not drawn): the growth inhibition is 40.8% in assay [1]; 2.35% in assay [2]; 39.5% in assay [3]; -19.1% in assay [4]; 29.8% in assay [5]; 63% in assay [6].

Take `COc1cc2c(cc1OCc1ccccc1)C(Cc1cc(Br)sc1Br)=NCC2`: the growth inhibition in assay [1] is 57.8%; in assay [2], 58.5%; in assay [3], 54%; in assay [4] it was 50.3%; in assay [5], 70.5% (active); in assay [6], 43.4%.

As to `CCN(CC)CC(=O)Nc1ccc2c(c1)C(=O)c1ccc(NC(=O)CN(CC)CC)cc1C2=O`, the growth inhibition in assay [1] was 22.1%; in assay [2], 8%; in assay [3], -4.5%; in assay [4], 16.4%; in assay [5], -1.2%; in assay [6], -8%.

As for `C=C1CC[C@@H](C)[C@](C)(CCc2ccoc2)C/C=C\C=C/1C(=O)O`, the growth inhibition is 23.7% in assay [1]; 30.8% in assay [2]; 18.6% in assay [3]; 48.1% in assay [4]; 25.6% in assay [5]; 61.6% in assay [6].

Consider `O=C(Sc1ccc(Br)cc1)c1ccccc1`, for which the growth inhibition is 29.1% in assay [1]; 24.2% in assay [2]; 1.15% in assay [3]; 13.2% in assay [4]; 10.4% in assay [5]; 1.25% in assay [6].
